Shown are actives, neighbours in structure and some others; about 1.8% of the full set was active somewhere.
PME-1 inh: PME-1 (human) inhibition; recombinant PME-1, FP-Rh probe fluorescence polarization; 320,000 compounds, 0.53% hits; inhibition, % at 5.9 µM;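 active = inhibition above the campaign mean of all compounds plus 3 SD, cut at about 26% in these data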;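 note: competitive labeling of PME-1 active site by serine hydrolase directed probe; inhibitors block probe labeling so polarization falls and inhibition rises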
LYPLA2 inh: counter-screen for PME1 inhibitors: inhibitors of human LYPLA2 | O95372 | recombinant LYPLA2, FP-Rh probe fluorescence polarization | inhibition, % at 5.9 µM | 320,000 compounds, 0.38% hits;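 active = inhibition above the screen-wide mean plus 3 SD, limit set per campaign, cut at about 26% in these data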
Target sequence (O95372 whole entry, looked up): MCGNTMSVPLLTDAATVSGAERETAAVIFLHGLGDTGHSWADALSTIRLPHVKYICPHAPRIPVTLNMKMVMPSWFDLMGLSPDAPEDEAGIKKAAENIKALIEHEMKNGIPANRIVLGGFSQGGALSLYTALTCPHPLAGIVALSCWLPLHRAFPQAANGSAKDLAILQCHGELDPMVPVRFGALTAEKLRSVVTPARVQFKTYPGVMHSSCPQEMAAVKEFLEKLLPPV
Fam108B inh: blocks mouse Fam108B hydrolase in RBBP9 counter-screen; 300,000 compounds, 0.33% hits; recombinant Fam108B, FP-Rh probe fluorescence polarization; inhibition, % at 9.51 µM;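 active = inhibition above the screen mean inhibition plus 3 SD, computed separately per campaign, cut at about 18% in these data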;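 note: inhibitors lower polarization as less probe binds the enzyme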
GSTO1 counter: GSTO1 inhibition, counter-screen for RBBP9 inhibitors; 300,000 compounds, 1.1% hits; P78417; inhibition, % at 5.96 µM; AID 1974; recombinant GSTO1, activity-based probe fluorescence polarization;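 active = inhibition above the campaign mean inhibition plus 3 SD, cut at about 35% in these data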
PAD4 inh: inhibitors of human PAD4; recombinant PAD4, RCA probe fluorescence polarization; 330,000 compounds, 0.41% hits; Q9UM07; inhibition, % at 6.36 µM;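 active = percent inhibition above a cutoff equal to the mean of all tested compounds plus 3 SD, cut at about 15% in these data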
LYPLA1 counter: LYPLA1 (human) inhibition in PME1 counter-screen; 320,000 compounds, 0.16% hits; AID 2174; O75608; recombinant LYPLA1, FP-Rh probe fluorescence polarization; inhibition, % at 5.9 µM;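 active = inhibition above the mean of all tested compounds plus 3 SD, set per campaign, cut at about 14% in these data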;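 note: inhibitors block serine hydrolase probe labeling of LYPLA1 so polarization falls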
Target sequence (O75608 whole entry, looked up): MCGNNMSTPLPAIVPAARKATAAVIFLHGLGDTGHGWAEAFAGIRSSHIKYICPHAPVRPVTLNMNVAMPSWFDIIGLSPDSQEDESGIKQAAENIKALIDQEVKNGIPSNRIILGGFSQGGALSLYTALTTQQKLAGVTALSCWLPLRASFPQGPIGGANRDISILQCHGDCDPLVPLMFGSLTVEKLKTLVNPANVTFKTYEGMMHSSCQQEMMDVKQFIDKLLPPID
Fam108b inh conf: confirmation of mouse Fam108b serine hydrolase inhibitors | recombinant Fam108b, FP-Rh probe fluorescence polarization | shares compounds with Fam108B inh | AID 1978 | inhibition, % at 9.51 µM | 930 compounds, 44% hits;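 active = inhibition above a limit from the primary screen, the mean over all compounds plus 3 SD, cut at about 19% in these data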;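 note: inhibitors free the probe so polarization falls as inhibition rises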
Fam108b inh: inhibits mouse Fam108b in gel-based ABPP. shares compounds with Fam108B inh. recombinant Fam108b, fluorophosphonate probe. inhibition, % at 20 µM. 260 compounds, 44% hits. AID 588649; in the data active = inhibition above about 40%
Hits are given with their value; n = inactive; x = no result given.

SMILES	PME-1 inh	LYPLA2 inh	Fam108B inh	GSTO1 counter	PAD4 inh	LYPLA1 counter	Fam108b inh conf	others
COc1ccc(/C=N/NC(=O)c2cccc([N+](=O)[O-])c2)cc1OS(=O)(=O)c1ccccc1	n	n	31.5	n	n	n	25.6
O=P(Cc1ccccc1)(c1ccccc1)c1ccccc1	n	n	n	n	n	n	x
COC(=O)c1ccc(NC(=O)Nc2ccc([N+](=O)[O-])cc2)cc1	n	n	n	n	n	n	x
Nc1ccc2c(c1)C(=O)c1ccccc1-2	n	n	n	n	n	n	x
CCOC(=O)c1c(C)[nH]c(C(=O)N2CCC(C(=O)OCC)CC2)c1C	n	n	n	n	n	n	x
Cc1cc(N/N=C/c2ccc(O)cc2O)nc(-c2ccccc2O)n1	65.3	n	34.0	n	n	n	n
CC(C)C(C(=O)O)N1C(=O)/C(=C/C=C/c2ccco2)SC1=S (centres undefined)	n	n	38.4	n	n	n	n
COC(=O)c1ccccc1S(=O)(=O)NNC(=O)C12CC3CC(CC(C3)C1)C2	x	x	x	x	n	x	x
CNS(=O)(=O)c1cccc(C(=O)OCC(=O)NC2CCCC(C)C2C)c1 (centres undefined)	x	x	x	x	n	x	x
COc1cccc(Nc2nc(-c3cccc(N4C(=O)c5ccccc5C4=O)c3)cs2)c1	n	n	30.8	n	n	n	n
COc1ccc(OC)c(/C=C2\S/C(=N/NC(=O)c3ccc4ccccc4c3)NC2=O)c1	n	n	32.3	n	n	n	n
O=C(O)C1Nc2c(Cl)cc(Cl)c(Cl)c2C2C=CCC12 (centres undefined)	n	n	n	n	n	n	x
O=c1c2c3c(sc2n(CCN2CCOCC2)c(=O)n1Cc1ccco1)CCCCC3	n	n	20.4	n	n	n	n
Cc1ccc(NS(=O)(=O)c2ccc(N3CCN(c4ccc(O)cc4)CC3)c([N+](=O)[O-])c2)c(C)c1	n	n	21.0	n	n	n	n
Cc1ccc(NC(=O)CCc2nc3ccccc3c(=O)[nH]2)cc1S(=O)(=O)N1CCOCC1	n	n	n	n	n	n	x
O=C(O)C1Nc2c(Cl)cc(Cl)cc2C2C=CCC12 (centres undefined)	n	n	32.7	n	n	n	23.6
Cn1c(=O)cc(Nc2ccccc2)[nH]c1=O	n	n	n	n	n	n	x
O=C(Nc1cc(Sc2ccccn2)cc([N+](=O)[O-])c1)c1cccc(F)c1	n	n	20.9	n	n	n	n
NNc1nc(C(F)(F)F)nc2ccccc12	n	n	n	n	n	n	x
Cc1c(Cl)cnc(NC(=O)COC(=O)[C@H](C)NC(=O)c2ccccc2)c1Cl	n	n	x	x	n	n	x
CC(C)n1cc(CN2CCCC(CNS(=O)(=O)c3cccc4cccnc34)C2)cn1 (centres undefined)	n	n	n	n	n	n	x
O=c1oc2c(O)c(O)cc3c(=O)oc4c(O)c(O)cc1c4c23	n	n	54.7	70.4	n	n	42.1	Fam108b inh=n
CC(NC(=O)COC(=O)C12CC3CC(CC(Br)(C3)C1)C2)c1ccccc1 (centres undefined)	x	x	x	x	n	x	x
Cc1ccc(S(=O)(=O)CCc2ccncc2)cc1	n	n	n	n	n	n	x
O=C(COC(=O)/C=C/c1cccs1)Nc1nc(-c2cccc(Br)c2)cs1	44.2	n	20.9	n	n	n	n
COc1cccc(NC(=O)C2CCN(S(=O)(=O)c3ccc4c(c3)CC(C)N4C(C)=O)CC2)c1 (centres undefined)	n	n	n	n	n	n	x
CCOc1cc(/C=C2\C(=O)N(c3nc(-c4ccc(Br)cc4)cs3)N=C2c2ccccc2)ccc1O	n	n	42.4	n	n	n	42.4	Fam108b inh=90.0
CCCN(CCC)CCCNC(=O)c1ccc(CS(=O)(=O)c2c(Cl)cccc2Cl)o1	n	n	n	n	n	n	x
CCCN(CCC)CCCNC(=O)c1cn(CC)c2ccc(S(=O)(=O)N3CCc4ccccc4C3)cc2c1=O	n	n	n	n	n	n	x
O=C(NN=Cc1ccc(O)cc1)c1cccc(NN=Cc2ccc(O)cc2)c1	x	x	x	x	x	x	x	Fam108b inh=95.0
